# Pf growth 96h: P. falciparum growth inhibition at 96 hour, primary screen for plastid delayed-death inhibitors; Potency, µM (highest dose often 28.7 µM), for inactives: top-dose activity change, negative = inhibition, hits mostly inhibitors; P. falciparum luciferase reporter growth, 96 h; AID 504834; actives 6.9% (n = 320,000); also: potency is read from the fitted curve at half-maximal effect; % is scaled to controls: 0 for no effect and ±100 for the full control effect
#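 Luminescence readout: decreased luciferase signal marks inhibited growth of reporter-expressing P. falciparum in infected red cells (2% hematocrit, 0.05% parasitemia final), exposed to compound two generations (96 h, 37 C, 5% CO2).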
# Shiga inhibitor: blocks Shiga toxin action in Vero cells; Vero cells, Shiga toxin protein synthesis inhibition reporter; actives 9.2% (n = 290,000); inhibition, % at 38.7 µM; in the data active = inhibition mostly above about 28%, no sharp cut-off; inactive = mostly below about 43%; also: 0% is about no effect
# Pf growth 48h: inhibits P. falciparum growth in the first generation, 48 h | Potency, µM (doses to about 28.7 µM), without a hit: at the top dose activity change, negative = inhibition, hits mostly inhibitors | actives 5.9% (n = 310,000) | P. falciparum luciferase growth in erythrocytes, 48 h | AID 504832; also: potency is read from the fitted curve at half-maximal effect; % is scaled to controls: 0 for no effect and ±100 for the full control effect
#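 Luciferase-expressing parasites in RBCs, 2% Hct / 0.1% parasitemia final; RPMI 1640 + 0.5% Albumax; 37 C, 5% CO2, one generation; luminescence read-out, lower signal = inhibition.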
# Cycloheximide cs: counter-screen for Shiga toxin inhibitors: cycloheximide protein synthesis inhibition. cell reporter, cycloheximide protein synthesis inhibition counterscreen. max response, %. actives 12% (n = 300,000); in the data active = max response mostly above about 13%, no sharp cut-off; inactive = mostly below about 14%; also: read at 38.3 µM for the half of the compounds with a filed dose; 0% is about no effect
# Active calls of the source: *; ? = inconclusive; · = no result shown; + = active, no number; [ ] = remark or other dose. Sampled rows, rich in hits. Any-hit rate of the full collection: about 21%. Unless noted, calls follow the shape of the dose curve; as a rule, active = well fitted inhibition curve with a large enough effect; inconclusive = small, poorly fitted or top-dose-only effect, or another doubt; inactive = no such curve, though single readings can be large or run the other way.
SMILES,Pf growth 96h,Shiga inhibitor,Pf growth 48h,Cycloheximide cs
Cc1csc(Nc2cccc3ccccc23)n1,27%,97,6%,21*
S=C(NCc1ccco1)Nc1ccc(Br)cn1,?,19,23%,11*
O=[N+]([O-])c1ccc(SCCc2ccccn2)cc1,17%,50*,19%,21*
CCOC(=O)C1(O)CC(C)=NN1C(=O)c1cccc(Cl)c1 (stereo not given),-25%,5,-6%,4
Cc1ccc2c(c1)[nH]c1c(=O)n(Cc3ccco3)cnc12,37%,35,47%,21*
CCc1ccc(NC(=O)c2ccc3c(=O)n4c(nc3c2)CCCCC4)cc1,-21%,47*,?,37*
O=C(O)CNC(=O)C12CC3CC(CC(Cl)(C3)C1)C2,54%,-9,31%,-4
COc1cccc(CN(CC2CCCO2)C(=O)c2cc3ccccc3oc2=O)c1 (stereo not given),-2%,77*,-7%,44*
CN(C)C1C(=O)C(C(N)=O)=C(O)C2(O)C(=O)C3=C(O)c4c(O)cccc4C(C)(O)C3CC12 (stereo not given),0.93µM*,-7,?,-3
CCOc1ccc(S(=O)(=O)N2CCC(C(=O)NCc3ccco3)CC2)cc1,56%,2,9.3µM*,-2
CCOC(=O)Cc1csc(NC(=O)CCCc2ccccc2)n1,-28%,9,0%,7
Cc1nc(N)sc1-c1csc(NCc2ccccc2)n1,?,15,?,5
CC(=O)c1c[nH]c(C(=O)NCc2cccc(C(F)(F)F)c2)c1,0%,-4,-13%,-1
CSc1ccc(CNCC(O)c2ccccc2)cc1 (stereo not given),46%,16,?,22*
O=C(COC(=O)C1C2CC3OC(=O)C1C3C2)Nc1ccc(Br)cc1 (stereo not given),2%,22,15%,25
N#Cc1cc2c(nc1SCc1ccc(Cl)nc1)CCCCC2,?,-2,?,5
Cc1nc(Nc2ccc(C(=O)O)cc2)sc1-c1ccccc1,-20%,84*,-32%,53*
Oc1ccc(C=NC2CCCCC2)cc1,-4%,-18,-9%,-4
Cc1cc(OCc2nc3ccccc3s2)ccc1N,415%,112*,256%,59*
Cc1cc(OC(=O)CCCNC(=O)OC(C)(C)C)c2c3c(c(=O)oc2c1)CCC3,0%,-13,-2%,-2
CCOC(=O)c1ccc(-n2c(C)nc3ccc(Br)cc3c2=O)cc1,?,-7,?,0
COc1cc2[nH]c(=O)c(C(=O)NCc3ccc(F)cc3)c(O)c2cc1OC,3.3µM*,5,-12%,1
CCc1cc(-c2n[nH]c(C)c2-c2ccccc2Cl)c(O)cc1OC,-14%,80*,?,32*
CC(/C=N/NC(=O)c1cccs1)=C\c1ccccc1,?,145*,0%,42*
NC(=O)C1CC(=O)N(c2ccc(OCc3ccc([N+](=O)[O-])cc3)cc2)C1 (stereo not given),53%,·,91%,26*
SMILES,Pf growth 96h,Shiga inhibitor,Pf growth 48h,Cycloheximide cs
Cc1ccc(C(=O)O[C@H](C(=O)O)[C@H](OC(=O)c2ccc(C)cc2)C(=O)O)cc1,31%,-9,-2%[0.00184 µM],-4
CC1=C(C)CC(C(=O)Nc2ccc3c(c2)OCO3)C(C(=O)O)C1 (stereo not given),15%[1.15 µM],41*,20%,28*
Cn1ccsc1=NC(=O)c1cccc(OC(F)F)c1,109%,92*,·,45*
CC(Sc1nnc(Cc2ccccc2)o1)C(=O)Nc1ccccc1[N+](=O)[O-] (stereo not given),50%,·,18%,·
Cc1ccc(S(=O)(=O)N(C)CC(=O)N2CCN(Cc3ccccc3)CC2)cc1,-8%,14,-3%,11
O=[N+]([O-])c1ccc(/C=N/Nc2nc(N3CCOCC3)nc(N3CCOCC3)n2)cc1,-3%,5,-8%,-1
O=C(NNC(=O)c1ccccc1Br)c1ccc2nc[nH]c2c1,-1%,2,17%,6
COCCNc1cnn(-c2ccccc2)c(=O)c1Cl,?,39*,0%,25*
c1ccc(CNc2c3c(nc4ncnn24)CCC3)cc1,30%,-6,0%,-8
O=[N+]([O-])c1ccc(Sc2ccc(Cl)c(Cl)c2)nc1,-24%,-12,10%,6
O=c1c2cc([N+](=O)[O-])ccc2nc(CN2CCN(c3ccccn3)CC2)n1-c1ccccc1F,13µM*,-1,64%,-8
O=C(/C(Cl)=C/Nc1ccc(Br)cn1)C(F)(F)F,33%,35,0%,16*
CCOc1ccc2nc(N3C(=O)/C(=C/c4ccccc4)NC3=S)sc2c1,4.7µM*,177*,21%,27*
COc1ccc(C(=O)/C=C/Nc2cc(C)ccn2)cc1,-50%,38,82%,29*
Cc1nnc(SCC(=O)NCc2ccco2)n1-c1ccc(F)cc1,-109%,32,-1%,3
Cc1ccc(N2C(=O)SC(Cc3ccccc3)C2=O)cc1 (stereo not given),105%,42*,31%,14*
O=C(Nc1cc(S(=O)(=O)N2CCOCC2)ccc1Cl)C1CCC1,34%,·,-4%,·
COc1ccccc1CCNC(=O)c1cccc(S(=O)(=O)NCc2ccccc2)c1,5%,·,?,·
Cc1cccc(Nc2nc(N)nc(CSc3nccc(C)n3)n2)c1,?,49,-9%,6
COCCCN(C(=O)CCOc1ccccc1C)c1c(N)n(Cc2ccccc2)c(=O)[nH]c1=O,?,·,13µM*,·
Cn1c(-c2ccc(Cl)cc2)cnc1N,·,20,?,10
Cc1cc(OCCOCCNCc2ccccc2)ccc1C(C)C,7.4µM*,·,?,-2
Clc1ccc(-c2ccc(CNCc3ccccn3)o2)cc1,-13%,24*,1%,21*
Cc1cccc(N(Cc2ccccc2)C(=O)c2ccccc2S(C)(=O)=O)c1,?,-27,-14%,-2
O=C(NNC(=S)Nc1ccc(F)c(Cl)c1)C1CC1,0%,-7,-20%,0
SMILES,Pf growth 96h,Shiga inhibitor,Pf growth 48h,Cycloheximide cs
C/C(=N\NC(=S)NC1CCCCC1)c1cccs1,?,58*,?,28*
CN(C)Cc1c(O)ccc2oc(Cc3ccccc3)cc12,15%,-6,0.41µM*,-1
CN(C)c1ccc(C(=S)N2CCN(S(=O)(=O)c3ccccc3)CC2)cc1,-10%,4,-17%,11
CC1CN(Cc2c(O)ccc3c(=O)c(-c4ccccc4)coc23)CC(C)O1 (stereo not given),39%,-1,23%,-6
CCCC(=O)Nc1sc2c(c1C(=O)Nc1ccccn1)CCCC2,100%,-15,?,-1
COc1ccc(NS(=O)(=O)c2cccc(-c3nnc(-c4ccccc4)o3)c2)cc1,?,57*,?,15*
O=C(CSc1nnc(-c2ccc(OC(F)F)cc2)o1)NC(=O)NCc1ccco1,31%,22,0%,-4
COc1ccc(N/N=C(/N=Nc2nc(C)cc(=O)[nH]2)c2ccccc2)cc1,·,91*,1.7µM*,62*

# Source: PubChem BioAssay (National Center for Advancing Translational Sciences (NCATS))
